Measured values published in PubChem BioAssay (NCI).
About 83,000 compounds went through this panel and 20% of them were active in at least one assay; those are over-represented in the sample as a whole.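 How to read the values: 0–100, growth inhibition (40 = 60% inhibited); 0, no net growth; -100 to 0, cell death (-40 = 40% of starting cells died; -100 = all dead).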 The source made the active and inactive calls. How the source made its calls: active means growth percent below 10; inactive means the rest.

Key:
Assay in all cases: NCI-60 one-dose screen, 48 h (100 = growth as untreated, 0 = no growth, -100 = all killed)
Conditions in all cases: 10 µM unless noted
DU-145 prostate = system: DU-145 prostate
K-562 leukemia = system: K-562 leukemia
MALME-3M melanoma = system: MALME-3M melanoma
MDA-MB-231 breast = system: MDA-MB-231 breast
RXF 393 renal = system: RXF 393 renal
SF-268 CNS = system: SF-268 CNS
SF-295 CNS = system: SF-295 CNS
SF-539 CNS = system: SF-539 CNS
UACC-257 melanoma = system: UACC-257 melanoma
M14 melanoma = system: M14 melanoma

Measured: growth

CCCCCCCCCCCCCCn1c2ccccc2c2c3c(c4c5cc(OC)ccc5oc4c21)C(=O)NC3=O
inactive: DU-145 prostate 111% | K-562 leukemia 111% | MALME-3M melanoma 115% | MDA-MB-231 breast 111% | RXF 393 renal 122% | SF-268 CNS 99.8% | SF-295 CNS 104% | SF-539 CNS 97% | UACC-257 melanoma 102% | M14 melanoma 101%

c1ccc2cc(-c3n(Cc4ccc5ccccc5n4)c4ccccc4[n+]3Cc3ccc4ccccc4n3)ccc2c1
inactive: DU-145 prostate 13.3%
active: K-562 leukemia -6.05% | MALME-3M melanoma -32.9% | MDA-MB-231 breast -21% | RXF 393 renal -18.8% | SF-268 CNS -3.09% | SF-295 CNS -13.7% | SF-539 CNS 0.28% | UACC-257 melanoma -14.2% | M14 melanoma -8.82%

O=c1oc2ccccc2cc1-c1csc(N/N=C/c2cc3ccccc3nc2Cl)n1
inactive: DU-145 prostate 87.6% | K-562 leukemia 108% | MALME-3M melanoma 103% | MDA-MB-231 breast 79.1% | RXF 393 renal 111% | SF-268 CNS 106% | SF-295 CNS 97.8% | SF-539 CNS 96.1% | UACC-257 melanoma 115% | M14 melanoma 115%

O=C(N/N=C(\CS(=O)(=O)c1ccccc1)c1cc2cc(Br)ccc2oc1=O)c1ccccc1
inactive: DU-145 prostate 105% | K-562 leukemia 112% | MALME-3M melanoma 111% | MDA-MB-231 breast 94.2% | RXF 393 renal 126% | SF-268 CNS 98% | SF-295 CNS 98.6% | SF-539 CNS 101% | UACC-257 melanoma 107% | M14 melanoma 106%

COc1cc(/C=C/c2cc(/C=C/c3ccc(O)c(OC)c3)n(-c3ccccc3)n2)ccc1O
active: DU-145 prostate -45.7% | K-562 leukemia -15.5% | MALME-3M melanoma -39% | MDA-MB-231 breast 5.23% | RXF 393 renal -70% | SF-268 CNS -12.5% | SF-295 CNS -71.5% | SF-539 CNS -39.8% | M14 melanoma -56%
inactive: UACC-257 melanoma 16%

COC(=O)[C@H]1CCCN1C(=O)[C@H]1CCCN1C(=O)[C@@H](Cc1c[nH]c2ccccc12)NC(=S)Nc1cc(C(F)(F)F)cc(C(F)(F)F)c1
inactive: DU-145 prostate 51.7% | K-562 leukemia 34.2% | MALME-3M melanoma 47.4% | MDA-MB-231 breast 44.5% | RXF 393 renal 56.3% | SF-268 CNS 36.1% | SF-539 CNS 74.4% | UACC-257 melanoma 75.4% | M14 melanoma 44.4%
active: SF-295 CNS -50.5%

COC(=O)[C@@]12CC[C@@H](C)[C@]3(C[C@@H](c4ccoc4)OC3=O)[C@H]1CC[C@@H]1O[C@@]12C
inactive: DU-145 prostate 104% | K-562 leukemia 113% | MALME-3M melanoma 101% | MDA-MB-231 breast 108% | RXF 393 renal 118% | SF-268 CNS 95% | SF-295 CNS 100% | SF-539 CNS 105% | UACC-257 melanoma 99.6% | M14 melanoma 99.8%

Clc1ccc2c(c1)C[C@H]1C[C@@H](c3cccs3)N2O1
inactive: DU-145 prostate 106% | K-562 leukemia 106% | MALME-3M melanoma 95.9% | MDA-MB-231 breast 113% | RXF 393 renal 131% | SF-268 CNS 102% | SF-295 CNS 94.4% | SF-539 CNS 92.3% | UACC-257 melanoma 105% | M14 melanoma 118%

c1ccc(-c2n(Cc3ccc4ccccc4c3)c3ccccc3[n+]2Cc2ccc3ccccc3c2)cc1
active: DU-145 prostate 4.24% | K-562 leukemia -35.8% | MALME-3M melanoma -57.5% | MDA-MB-231 breast -49.4% | RXF 393 renal -39.4% | SF-268 CNS -61.9% | SF-295 CNS -47.1% | SF-539 CNS -16.2% | UACC-257 melanoma -21.4% | M14 melanoma -75.8%

Cc1nc2cc(Nc3nc(Cl)nc(Nc4ccc(F)cc4)n3)ccc2n1Cc1ccccc1
inactive: DU-145 prostate 64% | K-562 leukemia 85.2% | MALME-3M melanoma 107% | MDA-MB-231 breast 82.1% | RXF 393 renal 77.1% | SF-268 CNS 91.1% | SF-295 CNS 96.4% | SF-539 CNS 70.2% | UACC-257 melanoma 89.7% | M14 melanoma 109%

COc1cccc(-c2ccc3c(c2)C2CCN(Cc4ccccc4)C3C2)c1 (stereo not given)
inactive: DU-145 prostate 95.6% | K-562 leukemia 22.7% | MALME-3M melanoma 62.8% | MDA-MB-231 breast 88.8% | RXF 393 renal 98% | SF-268 CNS 86.9% | SF-295 CNS 81.2% | SF-539 CNS 85.1% | UACC-257 melanoma 78.7% | M14 melanoma 72.2%

C[C@@H](Oc1cc(-c2cnn(C3CC4(CNC4)C3)c2)cnc1N)c1c(Cl)ccc(F)c1Cl
active: K-562 leukemia 5.12% | UACC-257 melanoma 8.56%
inactive: DU-145 prostate 46.6% | MALME-3M melanoma 48.5% | MDA-MB-231 breast 37.9% | RXF 393 renal 21.7% | SF-268 CNS 39.6% | SF-295 CNS 24.5% | SF-539 CNS 28.9% | M14 melanoma 30.2%

O=C(N/N=C/c1ccc2c(c1)OCO2)c1cnn2c1NC(c1ccccc1)C2 (stereo not given)
active: RXF 393 renal 6.73%
inactive: DU-145 prostate 60.9% | K-562 leukemia 29.8% | MALME-3M melanoma 55.1% | MDA-MB-231 breast 53.2% | SF-268 CNS 66% | SF-295 CNS 47.3% | SF-539 CNS 59.1% | UACC-257 melanoma 72.4% | M14 melanoma 42.7%

CCCCC(O)Cn1ncc(C(=O)OCC)c1NC(=O)NCc1ccccc1C(F)(F)F (stereo not given)
inactive: DU-145 prostate 102% | K-562 leukemia 71.8% | MALME-3M melanoma 93.2% | MDA-MB-231 breast 92.2% | RXF 393 renal 106% | SF-268 CNS 97.7% | SF-295 CNS 94.3% | SF-539 CNS 95.9% | UACC-257 melanoma 93.7% | M14 melanoma 95.2%

COc1cccc(C2C3=C(COC3=O)N(CCO)c3cc4c(cc32)OCO4)c1 (stereo not given)
inactive: K-562 leukemia 21% | MALME-3M melanoma 82.4% | MDA-MB-231 breast 34.6% | SF-268 CNS 38.3% | UACC-257 melanoma 35.5%
active: DU-145 prostate 0.613% | RXF 393 renal -14.5% | SF-295 CNS -13.8% | SF-539 CNS -19.1% | M14 melanoma -24.2%

COc1cc2oc(-c3ccc(O)cc3)cc(=O)c2c(O)c1I
inactive: DU-145 prostate 104% | K-562 leukemia 92.6% | MALME-3M melanoma 115% | MDA-MB-231 breast 99% | RXF 393 renal 138% | SF-268 CNS 105% | SF-295 CNS 97% | SF-539 CNS 100% | UACC-257 melanoma 96.6% | M14 melanoma 110%

Cc1nc2nc(C(F)(F)F)[nH]c2nc1C
inactive: DU-145 prostate 115% | K-562 leukemia 92.9% | MALME-3M melanoma 117% | MDA-MB-231 breast 114% | RXF 393 renal 106% | SF-268 CNS 102% | SF-295 CNS 78.6% | SF-539 CNS 120% | UACC-257 melanoma 100% | M14 melanoma 105%

O=[N+]([O-])c1ccc(C=C2C(Cl)=C(Cl)C(Cl)=C2Cl)cc1
active: K-562 leukemia 7.31% | RXF 393 renal 0.914%
inactive: DU-145 prostate 73% | MALME-3M melanoma 108% | MDA-MB-231 breast 74.8% | SF-268 CNS 55.1% | SF-295 CNS 86.3% | SF-539 CNS 75.8% | UACC-257 melanoma 67.7% | M14 melanoma 36.9%

O=C(O)c1ccccc1Oc1cc(-c2ccco2)nc(OCCBr)n1
inactive: DU-145 prostate 104% | K-562 leukemia 100% | MALME-3M melanoma 99.1% | MDA-MB-231 breast 105% | RXF 393 renal 135% | SF-268 CNS 98.7% | SF-295 CNS 95.1% | SF-539 CNS 105% | UACC-257 melanoma 97.8% | M14 melanoma 104%

COC(=O)CCC(=O)c1ccccc1
inactive: DU-145 prostate 106% | K-562 leukemia 96.9% | MALME-3M melanoma 158% | MDA-MB-231 breast 111% | RXF 393 renal 139% | SF-268 CNS 107% | SF-295 CNS 91.8% | SF-539 CNS 99.9% | UACC-257 melanoma 106% | M14 melanoma 103%

O=C1C(N2CCOCC2)=Cc2cccc3cccc1c23
inactive: DU-145 prostate 104% | K-562 leukemia 30.8% | MALME-3M melanoma 113% | MDA-MB-231 breast 106% | RXF 393 renal 99.3% | SF-268 CNS 93.8% | SF-295 CNS 112% | SF-539 CNS 97.5% | UACC-257 melanoma 101% | M14 melanoma 104%

COc1cc(C(F)(F)F)ccc1-c1cc(-c2ccc(F)cc2)n[nH]1
inactive: DU-145 prostate 95.7% | K-562 leukemia 97.5% | MALME-3M melanoma 90.8% | MDA-MB-231 breast 80.2% | RXF 393 renal 92.4% | SF-268 CNS 101% | SF-295 CNS 97.6% | SF-539 CNS 91.2% | UACC-257 melanoma 82.5% | M14 melanoma 93.1%

O=C1C=CC(=O)N1CCCCCCCCCCN1C(=O)C=CC1=O
inactive: DU-145 prostate 80.1% | MALME-3M melanoma 70% | MDA-MB-231 breast 104% | RXF 393 renal 76.6% | SF-268 CNS 103% | SF-295 CNS 73.7% | SF-539 CNS 91.1% | UACC-257 melanoma 76.1% | M14 melanoma 77.8%
active: K-562 leukemia 5.56%

COc1cc(-c2nc3ccccc3o2)cc(CN2CCN(c3ccccc3)CC2)c1O
inactive: DU-145 prostate 71.8% | K-562 leukemia 40.1% | MALME-3M melanoma 63% | MDA-MB-231 breast 69.3% | RXF 393 renal 107% | SF-268 CNS 83.3% | SF-295 CNS 36.2% | SF-539 CNS 94.7% | UACC-257 melanoma 86.7% | M14 melanoma 52.5%

O=C(N/N=C/c1ccc(F)cc1)c1[nH]c2ccc(I)cc2c1-c1ccccc1
active: SF-539 CNS -18.1%
inactive: DU-145 prostate 15.7% | K-562 leukemia 75.4% | MALME-3M melanoma 71.5% | MDA-MB-231 breast 16.5% | RXF 393 renal 39.6% | SF-268 CNS 34.6% | SF-295 CNS 22.1% | UACC-257 melanoma 93.3% | M14 melanoma 28.4%

O=C1/C(=C/c2ccc(Oc3ccccc3)cc2)N=C(c2ccccc2)N1CCc1cccs1
inactive: DU-145 prostate 98% | K-562 leukemia 84% | MALME-3M melanoma 86.1% | MDA-MB-231 breast 79.8% | RXF 393 renal 92.1% | SF-268 CNS 80.8% | SF-295 CNS 82.9% | SF-539 CNS 104% | UACC-257 melanoma 99.1% | M14 melanoma 58.7%

COc1cc(C2CC(=O)Nc3c2ccc2ccccc32)cc(Br)c1OC (stereo not given)
active: DU-145 prostate -4.56% | K-562 leukemia 6.59% | RXF 393 renal -1.55% | SF-295 CNS -33.7% | SF-539 CNS 0.195% | M14 melanoma -15.3%
inactive: MALME-3M melanoma 27.6% | MDA-MB-231 breast 28.5% | SF-268 CNS 42.5% | UACC-257 melanoma 59.7%
